Rows were chosen to be rich in hits. Some 1.3% of all compounds tested hit in one or more screens of this group.
RE007 growth inh: less growth of the S. pombe RE007 Vpr strain | AID 651644 | 360,000 compounds, 0.21% hits | Potency, µM (top dose mostly 92.2 µM), for inactives: top-dose activity change, negative = less growth, hits mostly inhibitors | S. pombe RE007 Vpr strain, BacTiter-Glo ATP luminescence, 24 h; active means well fitted falling curve with a large enough effect; inconclusive means small, poorly fitted or top-dose-only effect; inactive means no such curve, though single readings can be large or run the other way; further: nearly all actives have a fitted effect of over 50% in size
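Fission yeast RE007 carrying one integrated HIV-1 vpr copy, seeded at OD 0.01 in PMG+AL medium with 23 nL pinned compound. Grown 24 h at 30 degrees; viability read by BacTiter-Glo luminescence after 5 min.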
LmPK inh: inhibitors of Leishmania mexicana pyruvate kinase. Q27686. purified LmPK, Kinase-Glo ATP luminescence, 1 h. Potency, µM (highest dose often 57.5 µM), without a hit: top-dose activity change, negative = inhibition, hits mostly inhibitors. 290,000 compounds, 0.37% hits
Target sequence (Q27686 whole entry, looked up): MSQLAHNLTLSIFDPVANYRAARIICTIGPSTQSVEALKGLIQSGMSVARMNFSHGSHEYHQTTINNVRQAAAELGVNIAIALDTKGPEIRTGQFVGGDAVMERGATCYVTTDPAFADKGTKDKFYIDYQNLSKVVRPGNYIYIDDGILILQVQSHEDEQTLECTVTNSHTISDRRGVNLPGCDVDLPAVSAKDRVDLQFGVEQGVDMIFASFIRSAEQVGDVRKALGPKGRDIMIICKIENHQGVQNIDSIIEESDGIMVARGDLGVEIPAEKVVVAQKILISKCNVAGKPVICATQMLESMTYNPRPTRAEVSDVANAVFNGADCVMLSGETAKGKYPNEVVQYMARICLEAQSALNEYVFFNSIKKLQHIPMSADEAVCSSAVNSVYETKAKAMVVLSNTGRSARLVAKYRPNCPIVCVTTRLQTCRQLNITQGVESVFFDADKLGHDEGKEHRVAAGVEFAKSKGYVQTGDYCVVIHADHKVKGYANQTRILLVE
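Purified LmPK (0.1 nM) with 0.5 mM PEP and 0.1 mM ADP in imidazole buffer pH 7.2 with MgCl2/KCl, 1 h at room temperature. ATP formed was read by luciferase luminescence and normalized to no-enzyme and uninhibited controls.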
AMA1-RON2 inh: AMA1-RON2 (P. falciparum) interaction inhibition; AlphaScreen AMA1-biotinylated RON2 peptide binding; Potency, µM (doses to about 58.2 µM), inactives show top-dose activity change, negative = inhibition, actives largely listed as inhibitors; 360,000 compounds, 0.2% hits; AID 720542;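 further: 0% = vehicle wells and -100% = peptide control; nearly all actives have a fitted effect of over 45% in size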
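AMA1 (3D7) with his tag at 25 nM final met compounds first, then biotinylated RON2 peptide at 25 nM; detection used donor plus acceptor beads, 10 µg/mL apiece, read by AlphaScreen after 30 min at room temperature.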
VACV Venus inh: vaccinia inhibition (Venus reporter); 330,000 compounds, 0.46% hits; Vaccinia virus Venus reporter expression, fluorescence; Potency, µM (doses to about 36.5 µM), without a hit: top-dose activity change, negative = inhibition, actives largely listed as inhibitors; calls by dose curve; tested in A549 cells; further: nearly all actives have a fitted effect of over 30% in size
TbPYK inhibitor: inhibitors of Trypanosoma brucei pyruvate kinase. 410,000 compounds, 0.12% hits. TbPYK enzyme, Kinase-Glo Plus ATP luminescence, 45 min. Q57TT1. Potency, µM (series often up to 76.8 µM), for the others: top-dose activity, negative = inhibition, hits mostly inhibitors; further: nearly all actives have a fitted effect of over 50% in size
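Activity of T. brucei pyruvate kinase was followed by Kinase-Glo Plus luminescence after the enzyme reacted 45 min at room temperature with 130 uM ADP (final) and substrate. Test compounds were added before ADP at multiple concentrations.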
VACV mCherry inh: inhibitors of vaccinia virus infection (mCherry reporter signal) | Vaccinia virus mCherry reporter infection, fluorescence | Potency, µM (series often up to 36.5 µM), inactives show at the top dose activity change, negative = inhibition, actives largely listed as inhibitors | 310,000 compounds, 0.63% hits | AID 720579; calls by dose curve; tested in A549 cells; further: nearly all actives have a fitted effect of over 35% in size
Active calls of the source: *; i = inactive; ? = inconclusive; · = no result given; ! = repeats disagree; [ ] = dose if it differs, or a comment. Unless noted, the call rests on the fitted dose curve; in most records, active means well fitted curve in the direction sought with a large enough effect; inconclusive means small, poorly fitted or top-dose-only effect, or another doubt; inactive means no such curve, though single readings can be large; an effect the other way counts as inactive or inconclusive. Unless noted, on the % scale 0 is the no-effect control and ±100 the full control effect; potency means the concentration at half of the fitted maximal effect.

SMILES | RE007 growth inh | LmPK inh | AMA1-RON2 inh | VACV Venus inh | TbPYK inhibitor | VACV mCherry inh
Cc1ccc(S(=O)(=O)N(Cc2n[nH]c(=S)n2-c2ccccc2)c2cccc(Cl)c2)cc1 | 3.3% | -19.6% | 27.5% | -7.5% | ? | i
COc1cc(=O)n2c(c1C(=O)N(C)Cc1nonc1C)CCN(CC1CC=CCC1)CC2 (centres undefined) | · | · | · | -15.6% | · | i
CC(C)NCC(O)Cn1c2c(c3ccccc31)CCc1c-2cnn1-c1ccccc1 (centres undefined) | 16.9% | 0.6% | -11.7% | 11.2µM* | -7.0% | ·
Cc1cc(C)nc(NS(=O)(=O)c2ccc(NC(=S)NC(=O)CC(C)C)cc2)n1 | 1.7% | 3.1% | -13.7% | 11.2µM* | -7.9% | 11.2µM*
COc1ccc(C(=O)Nc2ccccc2C(=O)NCc2cccnc2)cc1OC | 4.7% | 0.1% | 7.6% | -9.6% | 1.9% | -1.1%
C#CCOCCOCCOCCNc1nc(N2CCN(C(=O)CCCCCCCCCCNC(=O)Cn3cc(CCCCCN)nn3)CC2)nc(N2CCN(C(=O)CCCCCCCCCCNC(=O)[C@@H]([C@H](C)O)n3cc(C)nn3)CC2)n1 | 7.8% | · | -13.4% | 10µM* | -3.9% | ?
Cc1cc(C)c(SSc2nnnn2-c2ccccc2)c(C)c1 | 12.7% | · | -6.8% | -3.9% | 3.55µM* | 5.8%
Cc1nc2cc(NC(=O)[C@@H]3C[C@@H](Sc4ccccn4)CN3Cc3ccccc3F)ccc2s1 | · | · | · | -18.5% | · | -21.5%
O=c1[nH]c(-c2ccccn2)nc2sc(-c3ccccc3)cc12 | ? | 3.5% | 120.2% | ? | -8.8% | 4.47µM*
CCCC1CCCCN1 (centres undefined) | · | · | · | · | -8.3% | ·
CCCNC1=C(N(C(C)=O)c2cccc(F)c2)C(=O)c2ccccc2C1=O | -26.5% | -4.8% | -18.8% | 12.6µM* | 11.5% | 14.1µM*
Cc1nc(C)c(-c2csc(Nc3ccccn3)n2)s1 | ? | -4.2% | -9.7% | · | 3.7% | ·
COCc1c(C(=O)NC2CCCCC2)cnn1-c1nccc(-c2cc(C)sc2C)n1 | · | · | · | -0.6% | · | -1.9%
Cc1ccc2c(c1)CN(CCNC(=O)c1cccc(Cn3cccn3)c1)CC(C)O2 (centres undefined) | · | · | · | -5.6% | · | -5.9%
Nc1ccn([C@@H]2O[C@H](CO)[C@@H](O)[C@@H]2O)c(=O)n1 | 17.2%[18.4 µM] | -0.7% | -2.9% | ? | 3.9% | 0.501µM*
CN(C)CC(C(=O)c1ccccc1)c1ccccc1 (centres undefined) | 39.8µM* | 0.3% | -13.8% | 10µM* | -5.9% | 14.1µM*
S=c1[nH]nc(-c2ccc(Cl)cc2Cl)n1-c1ccccc1 | 14.1% | -18.9% | 152.8% | · | -20.6% | ·
COc1cc2c(NC3CCN(C)CC3)nc(N3CCCN(C)CC3)nc2cc1OCC1CCCCN1 (centres undefined) | · | · | · | 15.8µM* | · | 5.01µM*
COc1ccc(-c2cc(C(F)(F)F)n3nc(C(=O)Nc4sc5c(c4C#N)CCC(C)C5)cc3n2)cc1OC (centres undefined) | · | · | · | -8.6% | 1.9% | -15.8%
O=C(O)c1ccccc1NS(=O)(=O)c1cccc(-n2sc3ccccc3c2=O)c1 | 0.9% | -18.9% | -16.0% | -8.2% | 5.01µM* | -0.8%
CC(=O)Nc1ccc(S(=O)(=O)NCCc2csc3nc(-c4cccc(C)c4)nn23)cc1 | · | · | · | -7.6% | -0.3% | -8.0%
O=C(N/N=C/c1ccc([N+](=O)[O-])s1)c1ccncc1 | -12.2% | 0.6% | 43.2% | 11.2µM* | -9.5% | ?
Cc1nnc(C(C)C)n1C1CC2CCC(C1)N2CC[C@H](NC(=O)C1CCC(F)(F)CC1)c1ccccc1 (some centres undefined) | · | · | · | · | 11.0% | ·
COc1ccccc1C(=O)O/N=C(\N)c1ccccn1 | -23.8% | ? | 37.3% | 15.3% | -14.0% | i
COc1ccccc1-c1ccc(C(=O)NCCN2CCOCC2)c(N2CCN(c3ccccc3F)CC2)n1 | · | · | · | -5.6% | · | -19.8%
SMILES | RE007 growth inh | LmPK inh | AMA1-RON2 inh | VACV Venus inh | TbPYK inhibitor | VACV mCherry inh
Cc1cccc(NCc2n[nH]c(=S)n2-c2ccccc2)c1 | -17.3% | -17.6% | 67.0% | · | ? | ·
C#CCN(Cc1ccc(OC)cc1)S(=O)(=O)C=C | · | · | · | 28.2µM* | · | ?
CCCN1CCN(CCCNC(=S)Nc2ccc3nc(N4CCN(CC)CC4)cc(C)c3c2)CC1 | 4.9% | 0.5% | -0.5% | · | 0.0% | ·
O=c1ccc2c(o1)/C(=C/C=C(Cl)Cl)CCC2 | -17.1% | 12.1% | 2.7% | ? | -0.6% | 10µM*
N#C/C(N=Nc1ccccc1O)=N\Nc1ccccc1O | 11.2µM* | · | -15.1% | ? | ? | ?
Cc1cc2nc(NCCCO)n(CC(=O)c3cc(C(C)(C)C)c(O)c(C(C)(C)C)c3)c2cc1C | -5.6% | · | 3.8% | 10µM* | -6.6% | ?
Cc1ccc(N2C(=O)C3C4C=CC(CNC(=S)Nc5ccc(F)cc5)(O4)C3C2=O)cc1 (centres undefined) | 10µM* | -1.9% | 10.5% | -14.9% | -12.7% | -16.4%
COc1cc(C(C[N+](=O)[O-])c2c(N)n(C)c(=O)n(C)c2=O)ccc1O (centres undefined) | ? | 4.0% | -11.2% | -26.4% | -0.8% | -20.1%
Nc1ccccc1-c1ccccc1N | -11.9% | -1.7% | 17.2% | -9.3% | -8.2% | -3.2%
Cc1ccc(-c2cn(C[C@H]3CC[C@@H]([C@@H]4CC[C@H](Cn5cc(-c6ccc(C)cc6)nn5)O4)O3)nn2)cc1 | -10.9% | -6.2% | -0.3% | -8.6% | -8.5% | i
CCN(CC)c1ccc(/C=C/c2ccccn2)cc1 | · | · | · | i | · | 0.8%
Cc1noc(C)c1S(=O)(=O)N1CCc2nc(COc3ccccc3)c3c(c2C1)CO[C@@H](C)C3 | · | -6.5%[11.5 µM] | · | · | · | ·
COc1ccc(-c2csc(NC(C)c3nc4cc(Cl)c(N5CCCCC5)cc4n3CCCO)n2)cc1 (centres undefined) | 11.1% | · | 47.2% | ? | 6.2% | 8.91µM*
Cc1cnc(C)c(-c2cccc3c2OC(CNC(=O)/C=C/c2ccncc2)C3)n1 (centres undefined) | · | · | · | 1.2% | · | -11.9%
C#CCOCCOCCOCCNc1nc(N2CCN(C(=O)CCCCCCCCCCNC(=O)[C@H](CCCCN)n3cc(C)nn3)CC2)nc(N2CCN(C(=O)CCCCCCCCCCNC(=O)[C@@H]([C@H](C)O)n3cc(C)nn3)CC2)n1 | 7.6% | · | -17.7% | 11.2µM* | -2.8% | ?
COC(=O)c1cccc(Nc2c(-c3ccc(O)c(OC)c3)nc3nc[nH]n23)c1 | · | · | · | -8.7% | -7.1% | -10.3%
Cc1cccc(S(=O)(=O)c2c(N)n(/N=C/c3ccccc3)c3nc4ccccc4nc23)c1 | 6.0% | 1.7% | 1.6% | · | -5.2% | ·
Cn1nnnc1Sc1ncnc2scc(-c3ccc(Br)cc3)c12 | · | · | · | · | 2.7% | ·
Cc1ccc(C)c(C(=O)N2CCC(C3(c4ccccn4)NC(=O)N(CC4CCCO4)C3=O)CC2)c1 (centres undefined) | · | · | · | -13.5% | · | i
O=C1/C(=C\c2ccncc2)CCc2ccccc21 | ? | · | -4.8% | -19.4% | ? | -8.5%
COC(=O)CN(C)C1CC(=O)N(c2ccc(Cl)cc2)C1=O (centres undefined) | 15.8µM* | -5.2% | 81.9% | · | 1.1% | ·

Screening results (PubChem)
